Measured values as given in ChEMBL document CHEMBL4513140, “CO-ADD screening of Lancaster University (UK) compounds” (2021).
Measured potencies and affinities stand elsewhere.

System: Klebsiella pneumoniae
Conditions: Concentration 32 ug.mL-1; ASSAY_TEST Inhibition of Bacterial Growth; detection method Absorption (OD600); MEDIA CAMHB; plate type 384well; NBS; CORNING #3640; time 18 hr

| SMILES | Inhibition |
| --- | --- |
| COC(=O)c1ccc(S)cc1 | -1.57% |
| CC(=O)c1cc(C(C)=O)cc(C(C)=O)c1 | 7.55% |
| CC(=NN)c1cc(/C(C)=N/N)cc(/C(C)=N/N)c1 | 4.02% |
| c1ccc2nc3c4cccnc4c4ncccc4c3nc2c1 | 2.4% |

System: Candida albicans
Conditions: 32 ug/mL

| SMILES | Inhibition |
| --- | --- |
| COC(=O)c1ccc(S)cc1 | 2.97% |
| CC(=O)c1cc(C(C)=O)cc(C(C)=O)c1 | 2.92% |
| CC(=NN)c1cc(/C(C)=N/N)cc(/C(C)=N/N)c1 | 5.62% |
| c1ccc2nc3c4cccnc4c4ncccc4c3nc2c1 | 9.1% |

System: Cryptococcus neoformans
Conditions: Concentration 32 ug.mL-1; ASSAY_TEST Inhibition of Fungal Growth; detection method Resazurin; Absorption (OD600-OD570); plate type 384well; NBS; CORNING #3640

| SMILES | Inhibition |
| --- | --- |
| COC(=O)c1ccc(S)cc1 | -49.69% |
| CC(=O)c1cc(C(C)=O)cc(C(C)=O)c1 | -57.45% |
| CC(=NN)c1cc(/C(C)=N/N)cc(/C(C)=N/N)c1 | -41.95% |
| c1ccc2nc3c4cccnc4c4ncccc4c3nc2c1 | -49.42% |
